Screens as filed in PubChem BioAssay.
Rows were chosen to be rich in hits. Some 9.4% of all compounds tested hit in one or more screens of this group.
Pf growth 96h: Primary qHTS for delayed death inhibitors of the malarial parasite plastid, 96 hour incubation; actives 6.9% (n = 320,000); P. falciparum luciferase reporter growth, 96 h; Potency, µM (series often up to 28.7 µM), for inactives: at the highest dose activity change, negative = inhibition, usual class: inhibitors; further: on the % scale 0 is the no-effect control and ±100 the full control effect
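Plates of compound plus infected erythrocytes (2% hematocrit, 0.05% parasitemia final) incubate 96 hours, 37 C, 5% CO2. Detection reagent added; reduced luminescence from the parasites' luciferase reporter flags inhibition.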
Pf growth 48h: Primary qHTS for delayed death inhibitors of the malarial parasite plastid, 48 hour incubation; P. falciparum luciferase growth in erythrocytes, 48 h; Potency, µM (highest dose often 28.7 µM), without a hit: top-dose activity change, negative = inhibition, hits mostly inhibitors; actives 5.9% (n = 310,000); AID 504832, 2011; further: on the % scale 0 is the no-effect control and ±100 the full control effect
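Read-out is firefly luciferase luminescence from an integrated reporter in P. falciparum, so falling signal marks reduced parasite growth. Infected erythrocytes were at 2% hematocrit and 0.1% parasitemia (final) in Albumax-supplemented RPMI 1640.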
SARS PLP yeast: qHTS of Yeast-based Assay for SARS-CoV PLP; S. cerevisiae expressing SARS-CoV PLpro, growth rescue; Potency, µM (series often up to 32.9 µM), without a hit: top-dose activity, positive = growth rescue, most hits filed as activators; actives 0.19% (n = 330,000); calls by dose curve; further: 0% is about no effect; nearly all actives have a fitted effect of over 55% in size
AMA1 RON2 block: qHTS for Inhibitors of AMA1-RON; Towards Development of Antimalarial Drug Lead: Primary Screen; AID 720542, 2013; Potency, µM (highest dose often 58.2 µM), for inactives: at the highest dose activity change, negative = inhibition, most hits filed as inhibitors; AlphaScreen AMA1-biotinylated RON2 peptide binding; Plasmodium falciparum AMA1 (3D7) - RON2 peptide interaction; actives 0.2% (n = 360,000);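 further: 0% = vehicle wells and -100% = peptide control; nearly all actives have a fitted effect of over 45% in size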
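AMA1 (3D7) with his tag at 25 nM final met compounds first, then biotinylated RON2 peptide at 25 nM; detection used donor plus acceptor beads, 10 µg/mL apiece, read by AlphaScreen after 30 min at room temperature.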
Numbers without * were called inactive; ! = not confirmed by another sample; [ ] = another dose, or the depositor's remark. Unless noted, the call rests on the fitted dose curve; in most records, active means well fitted curve in the direction sought with a large enough effect; inconclusive means small, poorly fitted or top-dose-only effect, or another doubt; inactive means no such curve, though single readings can be large; an effect the other way counts as inactive or inconclusive. Potency means the concentration at half of the fitted maximal effect.

Results for CN1Cc2sc(NC(=S)NC(=O)c3ccccc3)c(C#N)c2CC1(C)C ?
Pf growth 96h: -51%; Pf growth 48h: -21%; SARS PLP yeast: -3%; AMA1 RON2 block: -21%

How did O=C1O[C@H](CN2CCOCC2)CN1/N=C\c1ccc([N+](=O)[O-])o1 do in these assays?
Pf growth 96h: inconclusive; Pf growth 48h: -17%[12.8 µM]

Results for CCC(C)Nc1nc(N)c([N+](=O)[O-])c(Nc2ccccc2OC)n1 (stereo not given) ?
Pf growth 96h: 10µM*; Pf growth 48h: 12µM*; SARS PLP yeast: -2%; AMA1 RON2 block: -9%

What do the screens show for `O=C(COC(=O)C12CC3CC(CC(C3)C1)C2)NCCCc1ccccc1`?
Pf growth 96h: 8%; Pf growth 48h: 15%; SARS PLP yeast: 5%; AMA1 RON2 block: 15%[2.32 µM]

How did Cc1c(NC(=O)C(=O)/C=C(/O)c2ccccc2)c(=O)n(-c2ccccc2)n1C do in these assays?
Pf growth 96h: 0%; Pf growth 48h: 31%; SARS PLP yeast: -25%; AMA1 RON2 block: 22%

Results for COc1cccc(C2=NN(C(=O)c3cccs3)C(O)(C(F)(F)F)C2)c1 (stereo not given) ?
Pf growth 96h: -10%; Pf growth 48h: 3.7µM*; SARS PLP yeast: -4%; AMA1 RON2 block: -5%

What do the screens show for `C=CCn1c(=N)n(CC(=O)OC)c2ccccc21`?
Pf growth 96h: 12µM*; Pf growth 48h: 53%; SARS PLP yeast: -1%; AMA1 RON2 block: -8%

What do the screens show for `CC(C)NC(=O)COc1ccc(S(=O)(=O)N2CCOCC2)cc1`?
Pf growth 48h: -3%; SARS PLP yeast: 4%; AMA1 RON2 block: -5%

What do the screens show for `COc1ccc(NC(=S)N(CCCN2CCCCC2)Cc2cccs2)cc1`?
Pf growth 96h: 12µM*; Pf growth 48h: inconclusive; SARS PLP yeast: 12%; AMA1 RON2 block: 0%

What do the screens show for `COc1ccccc1CNS(=O)(=O)c1ccc(-c2cc(C)no2)cc1`?
Pf growth 96h: -19%; Pf growth 48h: inconclusive; SARS PLP yeast: -6%; AMA1 RON2 block: 2%

What do the screens show for `O=C(Cn1c(NCCCO)nc2ccccc21)c1ccco1`?
Pf growth 96h: inconclusive; Pf growth 48h: 15%; SARS PLP yeast: -2%; AMA1 RON2 block: 5%

Results for CC(=O)c1cccc(S(=O)(=O)N2CCC(C(=O)OC3CCOC3=O)CC2)c1 (stereo not given) ?
Pf growth 96h: 3%; Pf growth 48h: -22%; SARS PLP yeast: 3%; AMA1 RON2 block: -6%

How did COCCCC/C(=N\OCCN)c1ccc(C(F)(F)F)cc1 do in these assays?
Pf growth 96h: 12µM*!; Pf growth 48h: inconclusive; SARS PLP yeast: -1%; AMA1 RON2 block: 16%

Results for CCC(C)NC(=O)C1CCN(S(=O)(=O)N2CCOCC2)CC1 (stereo not given) ?
Pf growth 96h: 1%; Pf growth 48h: 16%; SARS PLP yeast: 6%; AMA1 RON2 block: -1%

Results for O=C(c1ccccc1)c1ccc(N2CCN(C(=O)c3cccc(F)c3F)CC2)c(F)c1 ?
Pf growth 96h: -102%; Pf growth 48h: inconclusive; SARS PLP yeast: 6.3µM*; AMA1 RON2 block: 0%

Results for Cc1cccc(NC(=O)CSc2nnc(-c3ccccc3)n2N)c1 ?
Pf growth 96h: 26%; Pf growth 48h: 23%; SARS PLP yeast: 2%; AMA1 RON2 block: 9%

Results for N#Cc1c(N)nc(SCC(=O)NCCc2ccccc2)c(C#N)c1-c1cccs1 ?
Pf growth 96h: -10%; Pf growth 48h: -29%; SARS PLP yeast: 0%; AMA1 RON2 block: 3%

What do the screens show for `Cc1nc2nc(SCC(=O)N3CCC4(CC3)OCCO4)nn2c(C)c1Cc1ccccc1`?
Pf growth 96h: -9%; SARS PLP yeast: 1%; AMA1 RON2 block: -6%

Results for Cc1ccc(S(=O)(=O)NCC(=O)NCC(=O)NC(C)c2ccccc2Br)cc1C (stereo not given) ?
Pf growth 96h: -12%; Pf growth 48h: -15%; SARS PLP yeast: -4%; AMA1 RON2 block: -11%

Results for Cc1cc(C)nc(NS(=O)(=O)c2ccc(NC(=S)NC(=O)C(C)(C)C)cc2)n1 ?
Pf growth 96h: 0%; SARS PLP yeast: 4%; AMA1 RON2 block: -5%

What do the screens show for `Cc1ccc(-c2nnc(SC(C)C(=O)NCC3CCCO3)nc2-c2ccc(C)cc2)cc1` (stereo not given)?
Pf growth 96h: 9.3µM*; Pf growth 48h: 13µM*; SARS PLP yeast: 3%; AMA1 RON2 block: -25%

How did CN(C)C(=O)c1ccc(Nc2nc(-c3cccs3)nc3ccccc23)cc1 do in these assays?
Pf growth 96h: 10µM*; Pf growth 48h: 10µM*; SARS PLP yeast: -4%; AMA1 RON2 block: -6%

Results for CCOC(=O)C1=C(c2ccccc2)NC(N)=NC1c1ccc(OCc2ccc(Cl)cc2)c(OC)c1 (stereo not given) ?
Pf growth 96h: 1.7µM*; Pf growth 48h: 1.5µM*; SARS PLP yeast: -1%; AMA1 RON2 block: -19%

What do the screens show for `CCN1CCc2c(sc(NC(=O)c3ccc(S(=O)(=O)N4CCOCC4)cc3)c2C(=O)OC)C1`?
Pf growth 48h: inconclusive; SARS PLP yeast: -1%; AMA1 RON2 block: -11%

How did CCOC(=O)c1cnc(SCc2ccc(C)cc2)nc1N do in these assays?
Pf growth 96h: 0.052µM*; Pf growth 48h: 70%; SARS PLP yeast: -8%; AMA1 RON2 block: 29%

What do the screens show for `Cc1ccc(C)c(-n2[nH]c3c4c(ccc3c2=O)C(=O)c2ccccc2C4=O)c1`?
Pf growth 96h: -3%; Pf growth 48h: 10%; SARS PLP yeast: 3%; AMA1 RON2 block: -4%

How did CC12CN3CC(C)(CN(C1)C3c1cc3ccccc3[nH]1)C2=O (stereo not given) do in these assays?
Pf growth 96h: 1µM*; Pf growth 48h: 22%; SARS PLP yeast: 0%; AMA1 RON2 block: 0%

What do the screens show for `COc1cc(C(=O)Nc2nc3ccccc3[nH]2)cc(OC)c1OC`?
Pf growth 96h: 9.3µM*; Pf growth 48h: inconclusive; SARS PLP yeast: 9%; AMA1 RON2 block: 40%

What do the screens show for `COc1cc2c(c(OC)c1OC)-c1c(cc3c(c1OC)OCO3)[C@@H](OC(C)=O)[C@H](C)[C@H](C)C2`?
Pf growth 96h: 10µM*; Pf growth 48h: 13µM*; SARS PLP yeast: -1%; AMA1 RON2 block: -5%

Results for CCNC(=S)N/N=C/c1sc(N2CCCCC2)nc1-c1cccs1 ?
Pf growth 96h: 0.17µM*; Pf growth 48h: 0.26µM*; SARS PLP yeast: 16%; AMA1 RON2 block: 51%

How did C/C=C(/C)C(=O)O[C@@H]1c2cc(OC)c(OC)c(OC)c2-c2c(cc3c(c2OC)OCO3)C[C@H](C)[C@]1(C)O do in these assays?
Pf growth 96h: inconclusive; Pf growth 48h: inconclusive; SARS PLP yeast: -1%; AMA1 RON2 block: 10%

Results for COc1ccc(NC(=O)COc2ccc(/C=C/c3cc[n+](C)cc3)cc2OC)cc1 ?
Pf growth 96h: -2%; Pf growth 48h: 1.9µM*; SARS PLP yeast: -2%; AMA1 RON2 block: 0%
